Source: PubChem BioAssay (National Center for Advancing Translational Sciences (NCATS))
ATXN2 expr inh: inhibitors of ATXN2 expression; HEK-293 ATXN2-luciferase reporter, luminescence, 24 h; Potency, µM (highest dose often 57 µM), inactives show top-dose activity change, negative = inhibition, actives largely listed as inhibitors; hit rate 0.72% among 360,000; also: % is scaled to controls: 0 for no effect and ±100 for the full control effect; nearly all actives have a fitted effect of over 55% in size
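qHTS (up to 57 uM final) was run with 24 h compound exposure of reporter cells at 37 °C. Each well was multiplexed: SteadyGlo luminescence measured ATXN2-luciferase expression after a fluorogenic Gly-Phe-AFC viability readout (25 uM final).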
S2 tox: viability counter-screen for ATXN expression inhibitors; S2 cells (HEK-293 line with an ATXN2-luciferase reporter) viability, CellTiter-Fluor protease fluorescence, 24 h; AID 651635; Potency, µM (series often up to 56.7 µM), hits mostly cytotoxic; hit rate 0.49% among 400,000; also: nearly all actives have a fitted effect of over 40% in size
TGFb inhibitor: inhibitors of TGF-b signaling; HepG2 CAGA-GFP TGF-b/SMAD3 reporter, GFP fluorescence, 18 h; TGF-beta stimulated, 500 pg/mL final; Potency, µM (highest dose often 46.1 µM), for inactives: at the highest dose activity, negative = inhibition, usual class: inhibitors; hit rate 1.2% among 410,000; also: % is scaled to controls: 0 for no effect and ±100 for the full control effect; nearly all actives have a fitted effect of over 65% in size
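Using HEPG2 CAGA-GFP reporter cells at 1000 cells/well, we pinned test compounds, stimulated with recombinant TGF-beta (500 pg/mL final) and measured total well GFP after 18 h.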
HepG2 tox: counter-screen for TGF-b inhibitors: cytotoxicity in HepG2 cells; AID 588856; hit rate 0.76% among 410,000; HepG2 CAGA-GFP viability, ATP luminescence, 18 h; Potency, µM (series often up to 46.1 µM), without a hit: at the top dose activity change, negative = cytotoxicity, usual class: cytotoxic
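CellTiter-Glo luminescence gave cytotoxicity after 18 hours at 37 degrees C. The cells were HepG2 CAGA-GFP in 1% FBS DMEM, stimulated with 500 pg/mL TGF-beta after compound addition. %Activity was normalised to no-cell wells (complete cell-killing) and DMSO (no toxicity), and curves were fitted and classified.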
HT1080 IDH1KD tx: kills HT-1080 cells with IDH1 knockdown; Potency, µM (top dose mostly 46.1 µM), for the others: at the highest dose activity, negative = toxicity, most hits filed as cytotoxic; HT-1080 IDH1 knockdown viability, ATP luminescence, 48 h; hit rate 2% among 360,000;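 also: 0% = DMSO wells and -100% = cell-free medium wells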
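Using the IDH1-knockdown HT-1080 line run in the same batch and compound series as the NT line, viability after 48 h at 37 °C was determined by CellTiter-Glo luminescence and expressed as % activity.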
HT1080NT lethal: kills 2HG-producing HT-1080-NT fibrosarcoma cells; hit rate 1.6% among 360,000; Potency, µM (highest dose often 46.1 µM), inactives show at the top dose activity, negative = less viability, usual class: cytotoxic; HT-1080-NT fibrosarcoma viability, CellTiter-Glo ATP luminescence, 48 h;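 also: NT is the 2HG producing partner of a matched IDH1 knockdown line; 0% = DMSO-treated cells and -100% = media-only wells without cells; nearly all actives have a fitted effect of over 55% in size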
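Toxicity toward the 2HG-producing NT line was scored as %Activity, normalised to DMSO and no-cell wells, from CellTiter-Glo luminescence after 48 hours' treatment.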
An asterisk follows results filed as active; i = inactive; ? = inconclusive; . = no result given; ! = not active in a repeat. Sampled rows, rich in hits. Any-hit rate of the full collection: about 3.9%. Calls follow the shape of the dose curve; as a rule, active = well fitted curve in the direction sought with a large enough effect; inconclusive = small, poorly fitted or top-dose-only effect, or another doubt; inactive = no such curve, though single readings can be large; an effect the other way counts as inactive or inconclusive. Potency is read from the fitted curve at half-maximal effect.

SMILES | ATXN2 expr inh | S2 tox | TGFb inhibitor | HepG2 tox | HT1080 IDH1KD tx | HT1080NT lethal
NC(N)=Nc1ccc2[nH]c3c(c2c1)C[C@@]1(O)[C@H]2Cc4ccc(O)c5c4[C@@]1(CCN2CC1CC1)[C@H]3O5 | -10% | ? | 14µM*! | -53% | 16µM* | 15µM*
COC(=O)C1=C(c2cc3ccccc3s2)C[C@@H]2CC[C@H]1N2C(=O)N1CCCC1 | -29% | ? | ? | -23% | -2% | -2%
COc1ccc(C(O)P(=O)(OC2CCCCC2)c2ccc(N(C)C)cc2)cc1OC (configuration not stated) | 5% | i | ? | -2% | 8% | 2%
COC(=O)C1=C(c2cc3ccccc3s2)C[C@@H]2CC[C@H]1N2C(=O)N1CCOCC1 | ? | ? | ? | -7% | 8.2µM* | 9.2µM*
CC[C@H]1C(=O)OC[C@H]1Cc1cncn1C | . | i | . | . | . | .
CCOC(=O)c1c(C)n(Cc2ccccc2)c2ccc(O)cc12 | 4% | i | 18µM* | 7% | -20% | -14%
CCCCCCC[n+]1ccc(-c2cc[n+](CCCCCCC)cc2)cc1 | -16% | i | -8% | -40% | ? | ?
Cc1[nH]c2ccc(OC(F)(F)F)cc2c1CCNCc1cccc([N+](=O)[O-])c1 | ? | i | ? | i | 13µM* | 15µM*
CCCCC[C@@H]1CCCCC[C@@H](O)C[C@@H](O)[C@H](O)/C=C/C(=O)O1 | 1% | i | . | . | 0% | -22%
CCCS(=O)(=O)NC(=O)C1(C)CCCN(C(=O)c2ccccc2OC)C1 (configuration not stated) | 9% | i | 7% | 0% | 23% | ?
Cc1cc(O)c2c(c1)C(=O)C13C(=C2O)C(=O)[C@H]2[C@@H](O)[C@@H]1[C@H]1[C@H](O)[C@@H]3C(=O)C3=C(O)c4c(O)cc(C)cc4C(=O)C312 (some centres not stated) | 4% | ? | ? | -68% | 5.2µM* | 0.58µM*
COP(=O)(/C=C/c1ccccc1)C(O)c1ccc(F)cc1 (configuration not stated) | -12% | i | 6% | -82% | 8% | 1%
C[C@]12CC[C@H](O)CC1=CCC1C2CC[C@@]2(C)C1C[C@@H](O)[C@@H]2O (some centres not stated) | 5% | i | 13% | -1% | 3% | 4%
CCOC(=O)c1c(-n2c(C)cc(/C=C3/C(=O)NC(=O)N(CC)C3=O)c2C)sc2c1CCCC2 | -24% | i | -25% | -17% | 6% | -1%
COc1ccc(CNC(=O)Cn2c(=O)oc3cc(S(=O)(=O)N4CCCCCC4)ccc32)cc1 | . | . | -2% | -36% | . | .
CCOc1cccc(CNCCc2c(C)[nH]c3ccc(OC(F)(F)F)cc23)c1O | . | ? | -9% | -1% | 18µM* | ?
O=C(Cn1c(=O)oc2cc(S(=O)(=O)NCc3ccccc3)ccc21)Nc1cccc(F)c1 | -8% | i | ? | -45% | . | .
CC(C)(C)c1cc(C=C(C#N)C#N)cc(Br)c1O | 27µM* | . | . | . | . | .
CN(C)P(=O)(C(Cl)=C(N1CCCCC1)N1CCCCC1)N(C)C | ? | ? | ? | -43% | 13µM* | -28%
C[C@@H]1CC[C@@]2(OC1)O[C@H]1C[C@H]3[C@@H]4CC=C5C[C@@H](O[C@@H]6O[C@H](CO)[C@@H](O[C@@H]7O[C@@H](C)[C@H](O)[C@@H](O)[C@@H]7O)[C@H](O)[C@@H]6O[C@@H]6O[C@@H](C)[C@H](O)[C@@H](O)[C@@H]6O)CC[C@]5(C)[C@@H]4CC[C@]3(C)[C@@H]1[C@H]2C | 12µM* | . | . | . | . | .
CC(C)[C@]12O[C@@H]1[C@@H]1O[C@]13[C@]1(O[C@H]1C[C@@H]1C4=C(CC[C@@]13C)C(=O)OC4)[C@H]2O | 0.12µM* | . | . | . | . | .
CCCCCn1c(=O)c(C(=O)Nc2nc3ccccc3[nH]2)c(O)c2ccccc21 | -9% | i | -11% | -63% | -7% | -3%
CN(CCc1ccccc1)Cc1c[nH]c2ccccc12 | . | ? | 14µM* | 11µM* | -10% | -20%
COc1cc2c(c(OC)c1O)-c1ccc(OC)c(=O)cc1C(NC(=O)C(F)(F)F)CC2 (configuration not stated) | -5% | ? | ? | -5% | ? | 0.013µM*
NC(Cc1ccccc1)c1csc(Nc2ccccn2)n1 (configuration not stated) | -21% | ? | ? | -37% | ? | ?
SMILES | ATXN2 expr inh | S2 tox | TGFb inhibitor | HepG2 tox | HT1080 IDH1KD tx | HT1080NT lethal
Cc1ccsc1-c1nc(CSCC(=O)N2CCC3(CC2)OCCO3)c(C)o1 | 1% | i | 0% | -27% | -11% | 0%
CC(C)CCn1c(=O)c(C(=O)Nc2ccccc2S(N)(=O)=O)c(O)c2ccccc21 | -37% | i | 20µM* | -16% | ? | -22%
CCOC(=O)c1c(C)[nH]c(C)c1S(=O)(=O)N1CCC(C(=O)N2CCN(c3cccc(Cl)c3)CC2)CC1 | 5% | i | ? | -4% | . | .
CCOC(=O)N1CCC(NC(=O)c2ccc3c(c2)N(Cc2cccc(C)c2)C(=O)c2ccccc2S3(=O)=O)CC1 | -10% | i | ? | 9% | . | .
Cc1ccc(-c2nnc(Nc3ccc(O)cc3)c3ccccc23)cc1S(=O)(=O)N1CCOCC1 | ? | ? | ? | -10% | . | .
COc1ccc(C(=O)NCCn2cc(SC(C)c3ccccc3)c3ccccc32)cc1OC (configuration not stated) | ? | ? | ? | -20% | . | .
COc1ccccc1N1CCN(C2CCCN(C(=O)COc3ccccc3Cl)C2)CC1 (configuration not stated) | -11% | i | -8% | -23% | -13% | -22%
COc1ccc2[nH]c(C)c(CCNCc3cccnc3)c2c1 | -1% | i | 16% | -2% | -3% | 0%
O=C(OC1CCN(CCCl)CC1)C(c1ccccc1)c1ccccc1 | -2% | i | 1% | -13% | -22% | -25%
CCOC(=O)C1(c2ccccc2)CCN(CCc2ccc(N)cc2)CC1 | -4% | i | . | . | . | .
NC(CCc1ccccc1)c1csc(NC(=O)Nc2ccccc2Oc2ccccc2)n1 (configuration not stated) | ? | ? | ? | 10µM* | ? | 23µM*
Cc1cccc(NC(=O)Cn2cc(C(=O)c3ccccc3)c3ccccc32)c1 | . | . | 10µM* | -18% | . | .
CCCCOC(=O)c1ccccc1N | -15% | i | 0% | 1% | -2% | -19%
CC(C)n1c(O)c(C2c3cc(Cl)ccc3Oc3[nH]c(=O)n(C(C)C)c(=O)c32)c(=O)[nH]c1=O (configuration not stated) | 4µM* | 11µM* | 6.3µM* | 14µM* | 2.3µM* | 5.2µM*
C1=NCCc2c1[nH]c1ccccc21 | ? | i | ? | -36% | 16µM* | ?
